# Results filed as inconclusive are left out. Active and inactive are the calls of the source. Unless noted, the call rests on the fitted dose curve; in most records, active means well fitted curve in the direction sought with a large enough effect; inconclusive means small, poorly fitted or top-dose-only effect, or another doubt; inactive means no such curve, though single readings can be large; an effect the other way counts as inactive or inconclusive.
# Experiments:
# [1] = target: Lysosomal acid glucosylceramidase (Homo sapiens) (UniProt P04062); assay: Glucocerebrosidase-p2 (AID 348; in the data active means potency below about 10 µM; further: potency means the concentration at half of the fitted maximal effect); details: purified GBA, blue fluorogenic substrate, 40 min
# In short: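 Compounds titrated from 0.6 nM upwards against 0.2 nM enzyme in pH 5.9 citric acid/KH2PO4, taurocholate, tween-20; blue fluorogenic substrate 80 uM, 40 min room temperature, stopped and read Ex 365/Em 440 for AC50.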
# [2] = AP1 Signaling Pathway (AID 357; active means well fitted curve in either direction with a large enough effect, not every such curve was filed as active;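 further: ME-180 reporter cells stimulated with EGF at its EC50 level; on the % scale 0 is the no-effect control and ±100 the full control effect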); details: ME-180 AP-1-bla reporter, EGF-induced, beta-lactamase ratio, 5 h; at 7.69 µM (top of the series) unless noted
# In short: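 Titration-series screen for positive or negative modulators of EC50 EGF-induced signaling in ME-180 cells carrying an AP-1-driven beta-lactamase reporter. After 5 hours at 37 degrees Celsius, CCF4 460nm/530nm emission ratio gave %Activity; AC50 values derived.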
# [3] = NFAT Signaling Pathway (AID 444; active means well fitted curve in either direction with a large enough effect, not every such curve was filed as active;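 further: carbachol stimulus at about its EC50 of 1 µM final; on the % scale 0 is the no-effect control and ±100 the full control effect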); details: Jurkat NFAT-bla M1, carbachol, beta-lactamase ratio, 5 h; at 7.69 µM (top of the series) unless noted
# In short: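 Jurkat cells carrying an NFAT-driven β-lactamase reporter and co-transfected muscarinic M1 receptor were treated with compound plus carbachol (1 uM final, an EC50 level) for 5 h at 37 °C. CCF4 loading followed for 1 h at RT; 460/530 nm ratio gave %activity.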
# [4] = Stat Signaling Pathway (AID 446; active means well fitted curve in either direction with a large enough effect, not every such curve was filed as active;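 further: ME-180 cervical cancer cells given 40 pM IL-6 alongside compound; SIE-controlled beta-lactamase reporter measured as 460/530 nm FRET emission ratio; on the % scale 0 is the no-effect control and ±100 the full control effect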); details: ME-180 SIE beta-lactamase reporter, IL-6 stimulated, 5 h; at 7.69 µM (top of the series) unless noted
# In short: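 ME-180 SIE-bla cells; overnight plating; cpd + IL-6 40 pM, 5 h, 37 C; LiveBLAzer 2.5 h RT; 460/530 nm emission ratio. Normalized to 300 pM IL-6 and 125 nM JAK inhibitor controls.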
# [5] = target: Glucocorticoid receptor (Homo sapiens) (UniProt P04150); assay: GR-GFP Redistribution (AID 450;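 active means compounds whose dose series gives a full or clear partial fitted curve of increased nuclear translocation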; further: potency means the concentration at half of the fitted maximal effect); details: U2OS GR-GFP nuclear translocation, laser cytometry, 2 h
# [6] = target: Mitogen-activated protein kinase 10 (Mus musculus) (UniProt Q61831); assay: JNK3 AlphaScreen Assay (AID 530; active means well fitted curve in either direction with a large enough effect, not every such curve was filed as active;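 further: kinase came from lysate of stimulated human HepG2 cells; signal reports phosphorylation of biotinylated GST-cJun 1-79 at Ser73 with 10 µM ATP; on the % scale 0 is the no-effect control and ±100 the full control effect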); details: JNK3 lysate, c-Jun phosphorylation; series mostly up to 57.1 µM
# In short: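 Inhibitors reduce antibody binding to phosphorylated biotin-cJun, lowering AlphaScreen luminescence. Lysates from HepG2 cells pre-activated by IL-1beta plus TNF-alpha supplied JNK3; compounds were titrated.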
# [7] = target: Cytochrome P450 2C9 (Homo sapiens) (UniProt P11712); assay: qHTS Assay for Inhibitors and Substrates of Cytochrome P450 2C9 (AID 883); details: recombinant CYP2C9, luciferin-H luminescence, 60 min; series mostly up to 57.1 µM; further: potency means the concentration at half of the fitted maximal effect; nearly all actives have a fitted effect of over 60% in size
# In short: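 CYP2C9 deoxyluciferin hydroxylation, 37C, 60 min with NADPH regeneration; 10nM enzyme, 100uM Luciferin-H (KM). Glo detection reagent stopped reaction; luminescence normalized to sulphaphenazole (57uM) full inhibition.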
# [8] = target: Cytochrome P450 3A4 (Homo sapiens) (UniProt P08684); assay: qHTS Assay for Inhibitors and Substrates of Cytochrome P450 3A4 (AID 884); details: recombinant CYP3A4, Luciferin-PPXE luminescence; series mostly up to 57.1 µM; further: potency means the concentration at half of the fitted maximal effect; nearly all actives have a fitted effect of over 50% in size
# In short: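 20 nM human CYP3A4 with 25 uM Luciferin-PPXE (at KM) in 200 mM KPO4, preincubated 10 min with compound; NADPH regeneration started a 60 min RT reaction. Luciferin detected by luminescence, normalized to 57 uM ketoconazole as full inhibition.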
# [9] = target: Cytochrome P450 3A4 (Homo sapiens) (UniProt P08684); assay: qHTS Assay for Activators of Cytochrome P450 3A4 (AID 885); details: recombinant CYP3A4, Luciferin-PPXE luminescence, 60 min; series mostly up to 57.1 µM; further: nearly all actives have a fitted effect of over 65% in size
# In short: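 20nM CYP3A4 + 25uM Luciferin-PPXE (=KM), 200mM KPO4; cpd 10 min RT; NADPH regen, 60 min RT; stop w/ detection buffer, 20 min; luminescence. Normalized to 57 uM ketoconazole.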
# [10] = target: Dual specificity protein kinase CLK4 (Homo sapiens) (UniProt Q9HAZ1); assay: qHTS Assay for Inhibitors of CDC-like Kinase 4 (ADP-FP Assay) (AID 1795); details: Transcreener ADP fluorescence polarization; series mostly up to 50 µM;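 further: recombinant human CLK4 phosphorylating RS repeat peptide at 1 µM ATP; on the % scale 0 is the no-effect control and ±100 the full control effect; nearly all actives have a fitted effect of over 60% in size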
# In short: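 Kinase activity was measured as ADP production using Transcreener orange tracer (4 nM) and ADP antibody (1 ug/mL) fluorescence polarization, with ADP calculated from a calibration curve. The 1 h reaction contained 6.25 nM Clk4, 1 uM ATP and 100 uM RS peptide at pH 7.5 with Mg2+.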
# [11] = Counterscreen qHTS for small molecule stabilizers of the endoplasmic reticulum resident proteome: GLuc-NoTag assay (AID 1508627); details: Gaussia luciferase NoTag secretion counterscreen, luminescence, thapsigargin 100 nM for final 4 h; series mostly up to 76.4 µM;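 further: SH-SY5Y cells given compound then 100 nM thapsigargin to empty ER calcium; 0% = thapsigargin alone and -100% = DMSO vehicle control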
# In short: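 SH-SY5Y cells stably expressing constitutively secreted GLuc (no SERCaMP tag) were pre-incubated 5 h, treated with compound for 19 h, then 100 nM thapsigargin for 4 h at 37C; medium GLuc read by coelenterazine luminescence.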
# [12] = Confirmatory qHTS for small molecule stabilizers of the endoplasmic reticulum resident proteome: Secreted ER Calcium Modulated Protein (SERCaMP) assay (AID 1508628); details: SERCaMP secreted luciferase ER calcium/proteostasis reporter; series mostly up to 76.3 µM; further: nearly all actives have a fitted effect of over 40% in size; further: potency means the concentration at half of the fitted maximal effect
# In short: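 SH-SY5Y cells stably expressing GLuc-SERCaMP, treated 16 h with compound (primary 1.53, 7.67, 38.3 uM; confirmation 11 concentrations, up to 76.6 uM), then 100 nM thapsigargin for 4 h. Secreted Gaussia luciferase in medium read by coelenterazine luminescence.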
# [13] = target: Glucocorticoid receptor (Homo sapiens) (UniProt P04150); assay: GR-EFC Redistribution (AID 451; calls by dose curve; further: potency means the concentration at half of the fitted maximal effect); details: CHO-K1 GR-EFC translocation, beta-gal luminescence, 2 h
# In short: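 CHO-K1 cells stably expressing nuclear-localized β-gal enzyme acceptor and GR fused C-terminally to the enzyme donor fragment; ligand-driven nuclear translocation restores β-gal by complementation. Compounds titrated up to 46 uM final, 2 h at 37 °C; luminescence read.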
# [14] = target: 3',5'-cyclic-AMP phosphodiesterase 4B (Homo sapiens) (UniProt Q07343); assay: qHTS Assay for Inhibitors of PDE-IV (AID 607; active means well fitted activation curve with a large enough effect in the main read-out, with a control signal flat, not every such curve was filed as active; further: % of control where 0% means no effect); details: HEK293 ACTOne CNG channel cells, membrane potential fluorescence; series mostly up to 22.9 µM
# In short: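 ACTOne HEK293 cells carry a modified cAMP-gated CNG channel and express endogenous PDE4; plated 1000 cells/well, compounds up to 22.9 uM final. Membrane-potential dye fluorescence (ex 535/em 590) was read; parental cells received 10 uM forskolin + 100 uM RO 20-1724.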
# [15] = Confirmation and Secondary Assay for Modulators of Hemoglobin Beta Chain Splicing at IVS2 654 locus (AID 910); details: HeLa EGFP-654 splicing reporter, GFP fluorescence, 48 h; series mostly up to 38.3 µM;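 further: per-well total GFP intensity by laser scanning cytometry after 2-day treatment; % of control where 0% means no effect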
# In short: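 HeLa cells stably carrying EGFP interrupted by mutant beta-globin IVS2-654 intron (CMV-driven) were treated with compound for 2 days at 37C; corrected splicing was scored as total peak GFP intensity per well (488 nm excitation, 500-520 nm emission).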
# [16] = Confirmation and Secondary Assay for Modulators of Hemoglobin Beta Chain Splicing at IVS2 705 locus (AID 930); details: HeLa EGFP-705 splicing reporter, GFP fluorescence, 48 h; series mostly up to 38.3 µM;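 further: HeLa cells stably expressing the EGFP-705 splicing reporter; % of control where 0% means no effect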
# In short: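 Restored EGFP fluorescence after 2-day compound exposure reports splicing correction in IVS2-705 EGFP reporter HeLa cells; positive control was 500 nM splice-blocking PNA oligo. Signal measured as well total peak GFP intensity (488 nm excitation).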
# [17] = qHTS Assay for Lipid Storage Modulators (AID 1519; calls by dose curve); details: Drosophila S3 cells, BODIPY lipid droplet/cell ratio, laser cytometry, cells loaded with oleic acid; for activity change, negative = inhibition: at 57.5 µM (top of the series)
# In short: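 Cells seeded at 5,000 per well were treated with compounds over a concentration series and loaded with oleic acid (400 uM, as added). Lipid droplet fluorescence (488 nm excitation, 500-530 nm channel) was read by laser-scanning cytometry and normalized to 20 uM Triacsin C.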
# [18] = target: Cytochrome P450 1A2 (Homo sapiens) (UniProt P05177); assay: p450-cyp1a2 (AID 410; calls by dose curve; further: potency means the concentration at half of the fitted maximal effect); details: recombinant CYP1A2, luciferin-ME demethylation, luminescence; series mostly up to 57 µM
# In short: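 Luminescent readout of luciferin formed from Luciferin-ME by human CYP1A2; data normalized against complete inhibition by 57 uM furafylline. Enzyme 20nM, substrate 100uM at Km, 100mM KPO4 buffer, 60 min reaction at room temperature.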
# [19] = qHTS Assay for Identification of Small Molecule Agonists for Hypoxia Response Element Signaling Pathway (AID 914; active means well fitted activation curve with a large enough effect in the signal ratio, with a control signal flat, not every such curve was filed as active; the % refers to the signal ratio; further: potency means the concentration at half of the fitted maximal effect; on activation: % of control where 0% means no effect); details: ME-180 (cervical carcinoma) HRE-bla reporter, beta-lactamase ratio, CoCl2, 17 h; activation: stronger effect = higher value
# In short: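 AC50 values come from titration-series %Activity, taken as the 460/530nm ratio of CCF4 fluorescence (excitation 405nm). CellSensor HRE-bla ME-180 cells were treated 17 hours at 37 C with compound plus an EC50 level of CoCl2.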
# [20] = target: Dual specificity protein kinase CLK4 (Homo sapiens) (UniProt Q9HAZ1); assay: qHTS Assay for Inhibitors of CDC-like Kinase 4 (Kinase-Glo Assay) (AID 1770); details: recombinant Clk4, Kinase-Glo ATP depletion luminescence; series mostly up to 66.7 µM; further: on the % scale 0 is the no-effect control and ±100 the full control effect; nearly all actives have a fitted effect of over 65% in size
# In short: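 Luminescent ATP-depletion read-out (Kinase-Glo) after 4.5 h room-temperature reaction of Clk4 (25 nM final) with RS peptide (100 uM) and ATP (1 uM), pH 7.5 Tris buffer with MgCl2 and DTT.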
# [21] = target: Dual specificity protein kinase CLK4 (Homo sapiens) (UniProt Q9HAZ1); assay: qHTS Assay for Inhibitors of CDC-like Kinase 4 (ADP-Glo Assay) (AID 1771); details: recombinant CLK4, ADP-Glo luminescence; series mostly up to 80 µM; further: on the % scale 0 is the no-effect control and ±100 the full control effect; nearly all actives have a fitted effect of over 70% in size
# In short: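 Luminescence from ADP-Glo reports ADP produced by 25 nM Clk4 acting on 100 uM RS repeat peptide with 1 uM ATP over 1 hr at room temperature; residual ATP is depleted before ADP is converted to ATP for detection.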
# [22] = target: Ubiquitin carboxyl-terminal hydrolase 1 (Homo sapiens) (UniProt O94782); assay: Inhibitors of USP1/UAF1: Pilot qHTS (AID 504865); details: purified USP1/UAF1, Ub-rhodamine cleavage fluorescence; series mostly up to 54.9 µM;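 further: rhodamine fluorescence freed from ubiquitin-rhodamine substrate followed over time; top concentration of the series differs between compounds; on the % scale 0 is the no-effect control and ±100 the full control effect; nearly all actives have a fitted effect of over 35% in size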
# In short: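 Deubiquitinase activity followed as kinetic rhodamine fluorescence release from 150 nM Ub-Rho. 1 nM USP1/UAF1 with compound, after 15 min room-temperature preincubation, in HEPES pH 7.8 buffer containing TCEP, EDTA, BSA and Tween-20.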
# [23] = Cell Viability qHTS for small molecule stabilizers of the endoplasmic reticulum resident proteome (AID 1508629); details: cell viability counter-screen, 100 nM thapsigargin for final 4 h
# [24] = measured here: cell count channel max response
# [25] = measured here: lipid channel max response
# Chain of Cytochrome P450 1A2 (Homo sapiens) (P05177 whole entry, looked up): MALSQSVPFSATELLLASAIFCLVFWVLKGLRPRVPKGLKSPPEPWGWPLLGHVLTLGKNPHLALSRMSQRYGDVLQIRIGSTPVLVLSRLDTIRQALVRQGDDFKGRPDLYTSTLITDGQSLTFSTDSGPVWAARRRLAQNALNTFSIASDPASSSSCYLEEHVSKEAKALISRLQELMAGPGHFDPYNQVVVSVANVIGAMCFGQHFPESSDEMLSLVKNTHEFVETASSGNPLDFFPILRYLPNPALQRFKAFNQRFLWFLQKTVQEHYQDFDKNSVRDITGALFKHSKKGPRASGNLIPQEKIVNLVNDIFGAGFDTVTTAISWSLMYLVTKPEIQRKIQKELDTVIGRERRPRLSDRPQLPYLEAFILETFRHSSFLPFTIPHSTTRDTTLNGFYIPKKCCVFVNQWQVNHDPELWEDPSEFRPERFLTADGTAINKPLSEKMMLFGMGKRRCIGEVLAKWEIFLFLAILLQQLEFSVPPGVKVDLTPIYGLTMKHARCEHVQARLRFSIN
# Chain of Lysosomal acid glucosylceramidase (Homo sapiens) (P04062 whole entry, looked up): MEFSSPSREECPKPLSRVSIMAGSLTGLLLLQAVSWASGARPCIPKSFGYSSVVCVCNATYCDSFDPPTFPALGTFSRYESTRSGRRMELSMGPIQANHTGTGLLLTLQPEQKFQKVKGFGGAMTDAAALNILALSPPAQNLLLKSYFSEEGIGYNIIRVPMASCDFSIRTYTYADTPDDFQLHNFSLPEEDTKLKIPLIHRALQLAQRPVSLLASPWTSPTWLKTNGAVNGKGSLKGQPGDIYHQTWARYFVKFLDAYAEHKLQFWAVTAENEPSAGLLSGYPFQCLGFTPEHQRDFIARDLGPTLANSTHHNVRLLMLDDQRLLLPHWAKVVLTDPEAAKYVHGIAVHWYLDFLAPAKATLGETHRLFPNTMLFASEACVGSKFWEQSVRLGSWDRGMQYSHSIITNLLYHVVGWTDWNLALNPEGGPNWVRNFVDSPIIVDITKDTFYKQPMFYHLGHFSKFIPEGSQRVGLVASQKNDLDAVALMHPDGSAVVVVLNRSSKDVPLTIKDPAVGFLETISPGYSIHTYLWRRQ
# Chain of Cytochrome P450 3A4 (Homo sapiens) (P08684 whole entry, looked up): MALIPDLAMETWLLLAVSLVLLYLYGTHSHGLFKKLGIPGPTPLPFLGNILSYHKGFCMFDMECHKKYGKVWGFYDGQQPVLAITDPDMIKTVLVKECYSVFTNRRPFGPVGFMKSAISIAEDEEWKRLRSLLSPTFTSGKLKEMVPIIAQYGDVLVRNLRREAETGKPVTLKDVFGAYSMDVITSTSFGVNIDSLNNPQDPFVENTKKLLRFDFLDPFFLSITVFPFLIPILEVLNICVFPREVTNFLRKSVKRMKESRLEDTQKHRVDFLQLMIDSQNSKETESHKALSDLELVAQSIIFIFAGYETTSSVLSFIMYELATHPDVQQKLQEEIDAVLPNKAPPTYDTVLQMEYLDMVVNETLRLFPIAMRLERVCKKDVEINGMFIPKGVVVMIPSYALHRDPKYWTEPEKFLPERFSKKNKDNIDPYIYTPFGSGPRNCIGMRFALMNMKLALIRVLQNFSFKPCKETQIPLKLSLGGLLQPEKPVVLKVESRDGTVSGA
# Chain of 3',5'-cyclic-AMP phosphodiesterase 4B (Homo sapiens) (Q07343 whole entry, looked up): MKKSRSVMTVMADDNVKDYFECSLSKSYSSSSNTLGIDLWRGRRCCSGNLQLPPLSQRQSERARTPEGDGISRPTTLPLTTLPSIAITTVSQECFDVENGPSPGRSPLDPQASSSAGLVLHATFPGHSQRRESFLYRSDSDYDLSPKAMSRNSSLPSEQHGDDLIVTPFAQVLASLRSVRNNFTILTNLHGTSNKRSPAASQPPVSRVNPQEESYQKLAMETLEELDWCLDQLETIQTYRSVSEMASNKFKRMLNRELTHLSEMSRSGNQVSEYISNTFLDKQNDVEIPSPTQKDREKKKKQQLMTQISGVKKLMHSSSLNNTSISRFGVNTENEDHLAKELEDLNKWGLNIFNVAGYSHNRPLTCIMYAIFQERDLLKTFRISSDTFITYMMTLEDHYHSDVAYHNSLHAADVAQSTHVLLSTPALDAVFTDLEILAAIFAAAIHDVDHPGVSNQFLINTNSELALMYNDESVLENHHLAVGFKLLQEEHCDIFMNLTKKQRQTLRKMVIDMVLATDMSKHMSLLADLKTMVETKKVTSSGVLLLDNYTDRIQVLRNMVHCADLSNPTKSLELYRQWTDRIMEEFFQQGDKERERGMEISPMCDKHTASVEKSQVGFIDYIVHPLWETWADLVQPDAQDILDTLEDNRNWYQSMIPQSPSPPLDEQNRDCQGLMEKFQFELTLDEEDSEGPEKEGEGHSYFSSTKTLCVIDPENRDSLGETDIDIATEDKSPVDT
# Chain of Glucocorticoid receptor (Homo sapiens) (P04150 whole entry, looked up, the tested form may be a part): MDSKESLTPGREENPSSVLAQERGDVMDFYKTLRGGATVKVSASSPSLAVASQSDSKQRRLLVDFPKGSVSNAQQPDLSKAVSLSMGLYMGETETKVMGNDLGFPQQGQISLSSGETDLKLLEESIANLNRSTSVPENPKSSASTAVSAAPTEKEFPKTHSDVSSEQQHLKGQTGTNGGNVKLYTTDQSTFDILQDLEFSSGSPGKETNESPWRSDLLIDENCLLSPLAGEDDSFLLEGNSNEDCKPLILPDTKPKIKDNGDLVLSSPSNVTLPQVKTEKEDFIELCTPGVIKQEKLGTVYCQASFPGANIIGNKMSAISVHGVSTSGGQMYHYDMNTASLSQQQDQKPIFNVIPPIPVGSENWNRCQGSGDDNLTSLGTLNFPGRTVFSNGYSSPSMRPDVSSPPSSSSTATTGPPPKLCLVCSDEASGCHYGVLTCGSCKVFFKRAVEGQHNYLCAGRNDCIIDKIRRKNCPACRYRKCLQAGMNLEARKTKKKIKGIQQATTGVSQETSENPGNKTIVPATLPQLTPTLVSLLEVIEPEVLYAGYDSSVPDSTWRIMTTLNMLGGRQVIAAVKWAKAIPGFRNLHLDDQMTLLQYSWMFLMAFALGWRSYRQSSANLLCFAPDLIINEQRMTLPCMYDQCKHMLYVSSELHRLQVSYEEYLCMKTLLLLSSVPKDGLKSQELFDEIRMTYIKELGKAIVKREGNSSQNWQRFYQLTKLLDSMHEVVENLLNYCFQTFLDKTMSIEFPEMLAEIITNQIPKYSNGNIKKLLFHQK
# Chain of Dual specificity protein kinase CLK4 (Homo sapiens) (Q9HAZ1 whole entry, looked up): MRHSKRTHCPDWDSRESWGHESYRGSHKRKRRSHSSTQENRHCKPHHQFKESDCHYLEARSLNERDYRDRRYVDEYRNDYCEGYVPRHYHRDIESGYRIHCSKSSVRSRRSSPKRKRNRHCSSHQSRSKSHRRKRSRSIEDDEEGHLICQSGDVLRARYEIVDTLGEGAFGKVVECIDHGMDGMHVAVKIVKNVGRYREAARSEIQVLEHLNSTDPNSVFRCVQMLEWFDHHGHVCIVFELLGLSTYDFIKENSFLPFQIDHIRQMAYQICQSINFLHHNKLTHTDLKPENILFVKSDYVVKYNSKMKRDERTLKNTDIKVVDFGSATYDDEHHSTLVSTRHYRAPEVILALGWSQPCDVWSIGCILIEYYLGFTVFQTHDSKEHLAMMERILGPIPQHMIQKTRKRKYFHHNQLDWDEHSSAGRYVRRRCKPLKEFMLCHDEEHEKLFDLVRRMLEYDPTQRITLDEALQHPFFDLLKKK
# Chain of Ubiquitin carboxyl-terminal hydrolase 1 (Homo sapiens) (O94782 whole entry, looked up): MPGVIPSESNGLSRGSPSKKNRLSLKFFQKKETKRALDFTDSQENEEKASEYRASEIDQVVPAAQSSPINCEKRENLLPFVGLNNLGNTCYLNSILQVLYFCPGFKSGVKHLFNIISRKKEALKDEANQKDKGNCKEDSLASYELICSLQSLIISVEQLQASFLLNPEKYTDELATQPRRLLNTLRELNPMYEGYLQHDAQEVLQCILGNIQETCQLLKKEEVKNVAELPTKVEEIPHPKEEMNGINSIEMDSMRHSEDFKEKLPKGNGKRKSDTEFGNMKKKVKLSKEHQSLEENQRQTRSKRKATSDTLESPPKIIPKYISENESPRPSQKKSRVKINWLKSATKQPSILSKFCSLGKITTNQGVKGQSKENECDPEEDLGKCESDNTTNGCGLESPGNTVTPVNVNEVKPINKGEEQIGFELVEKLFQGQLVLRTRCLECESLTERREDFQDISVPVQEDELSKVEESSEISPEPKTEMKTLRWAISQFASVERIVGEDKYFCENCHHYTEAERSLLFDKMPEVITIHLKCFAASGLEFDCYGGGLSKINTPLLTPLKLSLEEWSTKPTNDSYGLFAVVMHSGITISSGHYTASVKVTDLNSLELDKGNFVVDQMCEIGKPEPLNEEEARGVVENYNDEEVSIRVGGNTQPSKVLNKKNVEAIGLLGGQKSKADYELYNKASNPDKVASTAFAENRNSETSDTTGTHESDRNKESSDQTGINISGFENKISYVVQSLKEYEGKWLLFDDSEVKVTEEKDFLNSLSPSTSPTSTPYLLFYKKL
# Chain of Cytochrome P450 2C9 (Homo sapiens) (P11712 whole entry, looked up): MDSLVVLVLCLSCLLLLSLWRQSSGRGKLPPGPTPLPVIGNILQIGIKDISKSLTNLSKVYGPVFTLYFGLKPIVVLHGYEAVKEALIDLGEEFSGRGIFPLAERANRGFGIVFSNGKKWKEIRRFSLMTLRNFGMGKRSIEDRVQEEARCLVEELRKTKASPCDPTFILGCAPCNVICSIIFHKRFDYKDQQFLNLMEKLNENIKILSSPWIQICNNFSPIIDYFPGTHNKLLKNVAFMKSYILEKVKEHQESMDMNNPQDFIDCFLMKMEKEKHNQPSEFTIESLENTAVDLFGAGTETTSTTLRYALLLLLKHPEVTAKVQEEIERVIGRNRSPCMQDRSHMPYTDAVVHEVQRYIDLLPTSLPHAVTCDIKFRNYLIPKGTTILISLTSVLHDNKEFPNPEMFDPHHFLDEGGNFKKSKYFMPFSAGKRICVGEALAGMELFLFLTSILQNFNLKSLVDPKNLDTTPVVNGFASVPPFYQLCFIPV
smiles,measurement,setting,value
COc1ccc(CNc2ncnc3ccc(-c4ccccc4OC)cc23)c(OC)c1,Potency,[1],> 11.4 µM (inactive)
same,"activity change, negative = inhibition",[2],-4.21% (inactive)
same,"activity change, negative = inhibition",[3],-17.9% (inactive)
same,"activity, negative = inhibition",[4],-2.99% (inactive)
same,Potency,[5],> 46 µM (inactive)
same,outcome,[6],inactive
same,Potency,[7],398 nM (active)
same,Potency,[8],2 µM (active)
same,Potency,[9],inactive
same,Potency,[10],inactive
same,Potency,[11],inactive
same,Potency,[12],22.4 µM (active)
Cc1noc(C)c1-c1nc(N2CCNCC2)c2ccccc2n1,Potency,[1],> 11.4 µM (inactive)
same,"activity change, negative = inhibition",[2],18.5% (inactive)
same,"activity change, negative = inhibition",[3],-3.25% (inactive)
same,"activity, negative = inhibition",[4],13.9% (inactive)
same,Potency,[5],> 46 µM (inactive)
same,Potency,[13],> 46 µM (inactive)
same,outcome,[6],inactive
same,Potency,[14],inactive
same,outcome,[15],inactive
same,outcome,[16],inactive
same,"activity change, negative = inhibition",[17],9.99% (inactive)
same,max response,[17]; [24],11.4%
same,max response,[17]; [25],19.2%
same,Potency,[11],inactive
same,Potency,[12],14.1 µM (active)
COCCn1c(=O)c(-c2ccc(OC)cc2)nc2cnc(N3CCNCC3)nc21,Potency,[1],> 11.4 µM (inactive)
same,Potency,[18],6.31 µM (active)
same,Potency,[5],> 9.22 µM (inactive)
same,Potency,[13],> 46 µM (inactive)
same,outcome,[6],inactive
same,Potency,[14],inactive
same,Potency,[9],inactive
same,Potency,[11],inactive
same,Potency,[12],inactive
O=c1c(-c2ccccc2)nc2cnc(N3CCNCC3)nc2n1-c1ccccc1,Potency,[1],> 11.4 µM (inactive)
same,Potency,[18],7.94 µM (active)
same,Potency,[5],> 9.22 µM (inactive)
same,Potency,[13],> 46 µM (inactive)
same,outcome,[6],inactive
same,Potency,[14],inactive
same,Potency,[9],inactive
same,Potency,[19],3.16 µM (active)
same,Potency,[20],inactive
same,Potency,[21],inactive
same,Potency,[10],inactive
same,Potency,[22],inactive
same,Potency,[11],inactive
same,Potency,[12],inactive
CN1CCN(c2ncncc2-c2ccccc2C(F)(F)F)CC1,Potency,[1],> 11.4 µM (inactive)
same,"activity change, negative = inhibition",[2],1.62% (inactive)
same,Potency,[18],31.6 µM (active)
same,"activity, negative = inhibition",[4],0.819% (inactive)
same,Potency,[5],> 46 µM (inactive)
same,Potency,[13],> 46 µM (inactive)
same,outcome,[6],inactive
same,Potency,[14],inactive
same,Potency,[9],inactive
same,activation,[19],5.49% (inactive)
same,"activity change, negative = inhibition",[17],6.69% (inactive)
same,max response,[17]; [24],25.9%
same,max response,[17]; [25],29.8%
same,Potency,[20],inactive
same,Potency,[10],inactive
same,Potency,[22],inactive
same,Potency,[11],inactive
same,max response,[23],18.7% (inactive)
N#CCCn1c(=O)c(-c2ccc(Cl)cc2)nc2cnc(OCc3ccccc3)nc21,Potency,[1],> 11.4 µM (inactive)
same,Potency,[18],2 µM (active)
same,"activity, negative = inhibition",[4],1.91% (inactive)
same,Potency,[5],> 9.22 µM (inactive)
same,Potency,[13],> 46 µM (inactive)
same,outcome,[6],inactive
same,"activity change, negative = inhibition",[17],5.27% (inactive)
same,max response,[17]; [24],8.68%
same,max response,[17]; [25],16.3%
same,Potency,[11],inactive
same,Potency,[12],inactive
